# Test results published in the supplement of paper PMC7156485.
# ± gives the standard deviation of the averaged measurements.
# Tested on: TDF
# Experiment: cell number relative to DMSO (% of DMSO); higher = more cells (less growth inhibition / toxicity)
# Conditions: concentration: 10 µM; 24 h
# Summary of the method: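 Treatment: HCC1569 and TDF cells, 800 per well in 384-well plates with RPMI and 10% FBS, were given compounds at 10 µM for 24 h at 37 °C, in triplicate. Readout: after 3.7% formaldehyde fixation, cells were stained with a rabbit anti-H1.0 antibody, an AlexaFluor 647 secondary and DAPI. Reported values are H1.0 nuclear intensity or cell number as percent of the plate control, taken as the median of replicates, with positional smoothing for HCC1569.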
# 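Note: TDF denotes transformed human dermal fibroblasts of mesenchymal origin.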
row,SMILES,cell number
1,"CN(Cc1cnc2nc(N)nc(N)c2n1)c1ccc(C(=O)NC(CCC(=O)O)C(=O)O)cc1 (single isomer, unassigned; (-)) [(-)Amethopterin]",96.2
2,CN1c2cc3c(cc2N=C(c2ccc(C(=O)O)cc2)c2ccccc21)C(C)(C)CCC3(C)C,88.5
3,CC(C)(Sc1ccc(CCN(CCCCC2CCCCC2)C(=O)NC2CCCCC2)cc1)C(=O)O,107
4,CC(C=CC1=C(C)CCCC1(C)C)=CC=CC(C)=CC(=O)O [Retinoic acid],102
5,CCOC(=O)c1cnc2c(cnn2CC)c1NN=C(C)C [Etazolate],108
6,CS(=O)(=O)Nc1ccc(-c2coc3cc(OCc4cccc(C(=O)O)c4)ccc3c2=O)cc1,109
7,O=P(O)(O)C(O)(Cc1cccnc1)P(=O)(O)O [Risedronic acid],103
8,Clc1ccc(CON=C(Cn2ccnc2)c2ccc(Cl)cc2Cl)c(Cl)c1 [Oxiconazole],101
9,COc1cc(Cc2cnc(N)nc2N)cc(OC)c1OC [Trimethoprim],95.9 ± 2.8
10,COc1c(O)cc(O)c2c(=O)cc(-c3ccccc3)oc12 [Wogonin],98.7
11,O=C(O)CCCC=CCC1C(O)CC(O)C1C=CC(O)COc1cccc(C(F)(F)F)c1 (stereo not drawn) [Fluprostenol],96
12,CCCCCCC(O)CC=CCCCCCCCC(=O)O (stereo not drawn) [Ricinoleic acid],104
13,"CCN1C(=CC(C)=O)Sc2ccc(OC)cc21 [Cdc2-Like Kinase Inhibitor, TG003]",112
